In PubChem BioAssay (EPA / NIEHS):
Active and inactive are the calls of the source. Rule for the calls: active = hit-call score of the fitted dose curve at least 0.9, where 1 is the maximum; inactive = score below 0.9.

Columns and labels:
Conditions in all cases: mRNA level, 48 h; actives raise or lower the signal
[1] = read-out: Tumor necrosis factor receptor superfamily member 6 (Homo sapiens) (UniProt P25445); assay: LTEA_HepaRG_FAS: Life Technologies and Expression Analysis (LTEA) Assay for Fas cell surface death receptor (FAS) using HepaRG (AID 2283447)
In short: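 FAS transcript level was measured by TaqMan qRT-PCR against three housekeeping genes after 48 h chemical exposure. Cells were HepaRG, 0.5% DMSO vehicle, with a top concentration of 100 uM and half-log dilutions over eight points, in duplicate.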

[2] = read-out: Fatty acid synthase (Homo sapiens) (UniProt P49327); assay: LTEA_HepaRG_FASN: Life Technologies and Expression Analysis (LTEA) Assay for Fatty Acid Synthase (FASN) using HepaRG (AID 2283448)
In short: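 Cells were plated, cultured 48 h, switched to serum-free induction medium, then dosed in duplicate (max 100 uM, half-log dilutions, 0.5% DMSO) for 48 h. RNA was then isolated and FASN quantified by qRT-PCR.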

[3] = read-out: Cyclin D2 (CCND2), CCND2 (gene 894); assay: LTEA_HepaRG_CCND2: Life Technologies and Expression Analysis (LTEA) Assay for Cyclin D2 (CCND2) using HepaRG (AID 2283449)
In short: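 CCND2 transcript levels, quantified by qRT-PCR and normalised to three housekeeping genes, were fitted bidirectionally against 0.5% DMSO. HepaRG cultures were dosed 48 h in duplicate with an 8-point half-log series up to 100 uM.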

[4] = read-out: Cyclin Dependent Kinase Inhibitor 1A (CDKN1A), CDKN1A (gene 1026); assay: LTEA_HepaRG_CDKN1A: Life Technologies and Expression Analysis (LTEA) Assay for Cyclin Dependent Kinase Inhibitor 1A (CDKN1A) using HepaRG (AID 2283450)
In short: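 Differentiated human HepaRG cells, pre-cultured 48 h, were exposed in duplicate for 48 h in serum-free induction medium to eight half-log concentrations up to 100 uM (0.5% DMSO). CDKN1A mRNA was measured by qRT-PCR, normalized to ACTB/GAPDH/POLR2A, bidirectionally fitted versus DMSO.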

[5] = read-out: Cyclin D1 (CCND1), CCND1 (gene 595); assay: LTEA_HepaRG_CCND1: Life Technologies and Expression Analysis (LTEA) Assay for Cyclin D1 (CCND1) using HepaRG (AID 2283451)
In short: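 Differentiated human HepaRG cells in serum-free induction medium were exposed 48 h to eight half-log concentrations up to 100 uM in 0.5% DMSO; mRNA quantified by TaqMan qRT-PCR, normalized to ACTB, GAPDH, POLR2A, fitted bidirectionally versus DMSO.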

[6] = read-out: catalase (CAT), CAT (gene 847); assay: LTEA_HepaRG_CAT: Life Technologies and Expression Analysis (LTEA) Assay for catalase (CAT) using HepaRG (AID 2283452)
In short: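 Expression of CAT was quantified by TaqMan qRT-PCR with ACTB/GAPDH/POLR2A normalization after 48 h chemical exposure of HepaRG. Eight-point half-log series, top 100 uM, in 0.5% DMSO; gain or loss fitted against vehicle.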

[7] = read-out: Cytochrome P450 (CYP1A1), CYP1A1 (gene 1543); assay: LTEA_HepaRG_CYP1A1: Life Technologies and Expression Analysis (LTEA) Assay for Cytochrome P450 (CYP1A1) using HepaRG (AID 2283454)
In short: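 Differentiated HepaRG cells in serum-free induction medium were exposed in duplicate for 48 h to eight half-log concentrations up to 100 uM in 0.5% DMSO. CYP1A1 mRNA was quantified by TaqMan qRT-PCR, normalized to ACTB, GAPDH and POLR2A.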

[8] = read-out: CFLAR gene, CFLAR (gene 8837); assay: LTEA_HepaRG_CFLAR: Life Technologies and Expression Analysis (LTEA) Assay for CFLAR gene using HepaRG (AID 2283455)
In short: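 Transcript level by qRT-PCR (normalized to ACTB, GAPDH and POLR2A) after 48 h chemical exposure of HepaRG cells, top concentration 100 uM with half-log steps, 0.5% DMSO vehicle, duplicates; fitted bidirectionally against DMSO baseline.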

[9] = read-out: Forkhead box O1 (FOXO1), FOXO1 (gene 2308); assay: LTEA_HepaRG_FOXO1: Life Technologies and Expression Analysis (LTEA) Assay for Forkhead box O1 (FOXO1) using HepaRG (AID 2283456)
In short: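 FOXO1 transcript quantified by qRT-PCR after 48 h chemical exposure (top 100 uM, half-log steps, 0.5% DMSO) of HepaRG cells, housekeeping-normalized (ACTB/GAPDH/POLR2A). Changes fitted in both directions relative to vehicle.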

[10] = read-out: Forkhead box O3 (FOXO3), FOXO3 (gene 2309); assay: LTEA_HepaRG_FOXO3: Life Technologies and Expression Analysis (LTEA) Assay for Forkhead box O3 (FOXO3) using HepaRG (AID 2283459)
In short: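 FOXO3 transcript measured by qRT-PCR (normalized to ACTB, GAPDH, POLR2A) after 48 h exposure of HepaRG cells in serum-free induction medium. Duplicates, eight half-log concentrations up to 100 uM, 0.5% DMSO; gain or loss fitted against DMSO.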

[11] = read-out: ABC Transporter (ABCB1), ABCB1 (gene 5243); assay: LTEA_HepaRG_ABCB1: Life Technologies and Expression Analysis (LTEA) Assay for ABC Transporter (ABCB1) using HepaRG (AID 2283460)
In short: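 ABCB1 transcript level measured by TaqMan qRT-PCR against three housekeeping genes after 48 h chemical exposure of differentiated HepaRG cells. Top concentration 100 uM, half-log steps, eight points, 0.5% DMSO vehicle; bidirectional fit relative to DMSO.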

[12] = read-out: growth arrest and DNA damage 45 (GADD45B), GADD45B (gene 4616); assay: LTEA_HepaRG_GADD45B: Life Technologies and Expression Analysis (LTEA) Assay for growth arrest and DNA damage 45 (GADD45B) using HepaRG (AID 2283461)
In short: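 Differentiated HepaRG cells, plated 48 h then switched to serum-free induction medium, were exposed 48 h in duplicate to eight half-log concentrations from 100 uM in 0.5% DMSO; mRNA quantified by qRT-PCR, normalized to ACTB/GAPDH/POLR2A, bidirectional fit versus DMSO.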

[13] = read-out: ABC Transporter (ABCC3), ABCC3 (gene 8714); assay: LTEA_HepaRG_ABCC3: Life Technologies and Expression Analysis (LTEA) Assay for ABC Transporter (ABCC3) using HepaRG (AID 2283462)
In short: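 HepaRG cells in serum-free induction medium were exposed for 48 h in duplicate to 8-point half-log concentrations topping at 100 uM in 0.5% DMSO. ABCC3 mRNA was measured by qRT-PCR normalized to ACTB, GAPDH and POLR2A, with bidirectional fitting versus DMSO.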

[14] = read-out: ABC Transporter (ABCB11), ABCB11 (gene 8647); assay: LTEA_HepaRG_ABCB11: Life Technologies and Expression Analysis (LTEA) Assay for ABC Transporter (ABCB11) using HepaRG (AID 2283463)
In short: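 ABCB11 transcript levels quantified by TaqMan qRT-PCR against three housekeeping genes after 48 h chemical exposure of HepaRG cultures. Concentrations up to 100 uM in half-log steps, 0.5% DMSO vehicle; both induction and suppression scored.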

[15] = read-out: ABC Transporter (ABCC2), ABCC2 (gene 1244); assay: LTEA_HepaRG_ABCC2: Life Technologies and Expression Analysis (LTEA) Assay for ABC Transporter (ABCC2) using HepaRG (AID 2283464)
In short: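 HepaRG cells were plated 48 h, switched to serum-free induction medium, then exposed in duplicate for 48 h to 8 concentrations (top 100 uM, half-log steps, 0.5% DMSO). ABCC2 mRNA was measured by qRT-PCR normalized to ACTB/GAPDH/POLR2A; bidirectional fitting versus DMSO.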

[16] = read-out: Broad substrate specificity ATP-binding cassette transporter ABCG2 (Homo sapiens) (UniProt Q9UNQ0); assay: LTEA_HepaRG_ABCG2: Life Technologies and Expression Analysis (LTEA) Assay for ABC Transporter (ABCG2) using HepaRG (AID 2283465)
In short: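 ABCG2 transcript was quantified by TaqMan qRT-PCR against three housekeeping genes in HepaRG cells. Cells were treated in duplicate for 48 h across an 8-point half-log series up to 100 uM, with 0.5% DMSO vehicle. Gain or loss versus DMSO was fit.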

[17] = read-out: ATP-citrate lyase (ACLY), ACLY (gene 47); assay: LTEA_HepaRG_ACLY: Life Technologies and Expression Analysis (LTEA) Assay for ATP-citrate lyase (ACLY) using HepaRG (AID 2283466)
In short: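 ACLY mRNA quantified by qRT-PCR on Fluidigm arrays against three housekeeping genes, after 48 h chemical treatment of HepaRG cells (top concentration 100 uM, half-log steps, 0.5% DMSO vehicle). Up- or down-regulation fitted relative to DMSO.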

[18] = read-out: flavin-containing dimethylaniline monooxygenases 3 (FMO3), FMO3 (gene 2328); assay: LTEA_HepaRG_FMO3: Life Technologies and Expression Analysis (LTEA) Assay for flavin-containing dimethylaniline monooxygenases 3 (FMO3) using HepaRG (AID 2283453)
In short: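 FMO3 transcript quantified by TaqMan qRT-PCR against three housekeeping genes after 48 h chemical exposure of HepaRG cells. Eight-point half-log series, top 100 uM, 0.5% DMSO vehicle; phenobarbital 1mM induction control; up- or down-regulation fitted.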

[19] = read-out: growth arrest and DNA damage 45 (GADD45A), GADD45A (gene 1647); assay: LTEA_HepaRG_GADD45A: Life Technologies and Expression Analysis (LTEA) Assay for growth arrest and DNA damage 45 (GADD45A) using HepaRG (AID 2283458)
In short: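 Transcript induction or loss, quantified by TaqMan qRT-PCR against three housekeeping genes, is the read-out. HepaRG cells received chemicals for 48 h across eight half-log concentrations from 100 uM in 0.5% DMSO; gain and loss fitted relative to DMSO.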

Measured: AC50

Chain of Fatty acid synthase (Homo sapiens) (P49327 whole entry, looked up): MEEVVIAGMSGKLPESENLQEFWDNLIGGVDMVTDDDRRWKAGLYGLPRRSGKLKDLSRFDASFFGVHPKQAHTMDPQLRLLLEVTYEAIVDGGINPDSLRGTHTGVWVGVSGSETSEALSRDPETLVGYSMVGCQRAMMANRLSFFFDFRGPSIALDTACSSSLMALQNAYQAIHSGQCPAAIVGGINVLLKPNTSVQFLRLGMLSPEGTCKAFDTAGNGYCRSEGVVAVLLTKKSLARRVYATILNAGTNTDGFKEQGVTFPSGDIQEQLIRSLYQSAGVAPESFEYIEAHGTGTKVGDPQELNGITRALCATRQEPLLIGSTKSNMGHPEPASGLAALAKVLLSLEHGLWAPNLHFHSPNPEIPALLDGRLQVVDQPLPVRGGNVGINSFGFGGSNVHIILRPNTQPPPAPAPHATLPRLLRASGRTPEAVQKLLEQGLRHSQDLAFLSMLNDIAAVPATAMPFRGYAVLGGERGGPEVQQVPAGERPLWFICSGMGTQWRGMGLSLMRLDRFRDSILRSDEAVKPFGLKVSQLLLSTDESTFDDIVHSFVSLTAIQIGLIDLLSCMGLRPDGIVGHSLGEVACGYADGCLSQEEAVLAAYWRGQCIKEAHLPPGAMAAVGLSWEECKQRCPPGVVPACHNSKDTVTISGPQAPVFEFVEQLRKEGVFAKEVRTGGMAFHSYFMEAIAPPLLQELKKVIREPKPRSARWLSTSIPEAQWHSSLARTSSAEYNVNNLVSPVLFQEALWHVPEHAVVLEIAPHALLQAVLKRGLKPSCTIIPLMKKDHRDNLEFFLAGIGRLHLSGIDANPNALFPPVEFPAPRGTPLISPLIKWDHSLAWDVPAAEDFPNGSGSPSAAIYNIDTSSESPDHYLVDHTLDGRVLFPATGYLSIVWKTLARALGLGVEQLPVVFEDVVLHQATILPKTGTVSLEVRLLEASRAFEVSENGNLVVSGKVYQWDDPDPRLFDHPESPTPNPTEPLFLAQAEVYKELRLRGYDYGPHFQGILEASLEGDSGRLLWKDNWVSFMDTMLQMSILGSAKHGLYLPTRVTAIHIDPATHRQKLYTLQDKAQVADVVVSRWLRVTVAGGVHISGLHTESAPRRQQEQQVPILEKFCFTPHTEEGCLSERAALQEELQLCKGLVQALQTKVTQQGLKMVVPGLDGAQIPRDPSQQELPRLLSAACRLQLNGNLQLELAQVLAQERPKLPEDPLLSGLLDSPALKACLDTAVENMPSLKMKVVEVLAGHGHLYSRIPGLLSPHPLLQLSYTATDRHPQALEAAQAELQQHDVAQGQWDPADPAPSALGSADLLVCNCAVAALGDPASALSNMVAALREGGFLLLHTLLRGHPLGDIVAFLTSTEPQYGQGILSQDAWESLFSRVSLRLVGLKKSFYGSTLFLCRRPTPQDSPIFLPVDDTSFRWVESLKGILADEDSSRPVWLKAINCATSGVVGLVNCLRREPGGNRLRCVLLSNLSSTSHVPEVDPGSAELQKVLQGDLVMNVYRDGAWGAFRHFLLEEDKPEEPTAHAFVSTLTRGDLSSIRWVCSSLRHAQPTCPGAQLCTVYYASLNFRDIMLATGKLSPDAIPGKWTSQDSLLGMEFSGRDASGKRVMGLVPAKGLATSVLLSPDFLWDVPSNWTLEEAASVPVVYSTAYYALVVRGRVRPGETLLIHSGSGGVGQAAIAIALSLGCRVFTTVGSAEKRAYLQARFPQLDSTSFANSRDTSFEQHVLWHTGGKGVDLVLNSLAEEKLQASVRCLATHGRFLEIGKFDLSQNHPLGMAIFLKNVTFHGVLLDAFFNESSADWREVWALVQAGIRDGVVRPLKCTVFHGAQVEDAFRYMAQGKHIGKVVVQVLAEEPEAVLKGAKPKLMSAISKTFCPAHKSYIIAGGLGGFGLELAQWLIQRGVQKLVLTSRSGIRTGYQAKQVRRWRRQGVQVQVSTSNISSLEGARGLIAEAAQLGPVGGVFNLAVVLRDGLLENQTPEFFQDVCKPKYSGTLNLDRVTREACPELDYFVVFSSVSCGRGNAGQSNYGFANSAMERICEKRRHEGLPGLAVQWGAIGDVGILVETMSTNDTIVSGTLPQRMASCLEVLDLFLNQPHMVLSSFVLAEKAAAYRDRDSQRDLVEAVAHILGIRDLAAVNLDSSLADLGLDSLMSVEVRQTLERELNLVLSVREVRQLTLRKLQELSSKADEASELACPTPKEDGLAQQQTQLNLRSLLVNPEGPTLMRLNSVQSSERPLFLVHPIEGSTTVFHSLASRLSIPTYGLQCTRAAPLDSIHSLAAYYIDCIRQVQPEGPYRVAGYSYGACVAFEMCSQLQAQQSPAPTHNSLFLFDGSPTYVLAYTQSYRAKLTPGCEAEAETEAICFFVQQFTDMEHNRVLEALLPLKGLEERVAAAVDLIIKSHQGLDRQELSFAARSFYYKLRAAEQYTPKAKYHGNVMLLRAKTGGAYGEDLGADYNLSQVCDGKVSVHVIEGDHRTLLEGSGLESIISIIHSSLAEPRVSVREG
Chain of Broad substrate specificity ATP-binding cassette transporter ABCG2 (Homo sapiens) (Q9UNQ0 whole entry, looked up): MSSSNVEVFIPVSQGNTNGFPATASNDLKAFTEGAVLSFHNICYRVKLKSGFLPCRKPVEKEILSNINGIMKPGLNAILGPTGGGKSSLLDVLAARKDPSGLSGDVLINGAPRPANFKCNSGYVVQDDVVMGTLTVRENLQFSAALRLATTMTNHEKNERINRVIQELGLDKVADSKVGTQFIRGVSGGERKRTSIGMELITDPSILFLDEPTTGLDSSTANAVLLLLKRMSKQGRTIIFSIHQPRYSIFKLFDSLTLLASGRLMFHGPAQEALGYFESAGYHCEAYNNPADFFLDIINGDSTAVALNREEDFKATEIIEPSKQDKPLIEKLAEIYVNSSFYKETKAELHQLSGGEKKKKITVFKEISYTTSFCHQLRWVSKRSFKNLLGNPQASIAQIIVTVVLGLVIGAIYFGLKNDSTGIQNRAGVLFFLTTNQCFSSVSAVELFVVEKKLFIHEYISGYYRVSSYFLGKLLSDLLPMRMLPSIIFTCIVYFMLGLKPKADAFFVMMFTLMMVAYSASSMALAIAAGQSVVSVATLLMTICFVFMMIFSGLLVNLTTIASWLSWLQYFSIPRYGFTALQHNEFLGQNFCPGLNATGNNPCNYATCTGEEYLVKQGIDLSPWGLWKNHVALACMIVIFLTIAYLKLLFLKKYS

CCCCCCCCCCO
not listed: [18] | [19]
inactive: all other assays above

Cc1ccccc1Cl
active: [7] 50 µM
not listed: [5] | [13] | [16] | [19]
inactive: all other assays above

CCCc1cc(=O)[nH]c(=S)[nH]1
active: [7] 50 µM
not listed: [5]
inactive: all other assays above

CC(=O)OC/C=C(\C)CCC=C(C)C
not listed: [18] | [19]
inactive: all other assays above
